# Source: the supplement of paper PMC3484114
# ± gives the standard deviation.
# System: OVCAR-3-derived ovarian cancer stem-like cells (spheroids)
# Assay: cell growth relative to untreated control; higher = more growth (less inhibition)
# Conditions: 2.29 µM; 96 h
# Procedure, shortened: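 Percent growth was calculated against untreated wells once blanks were subtracted and Grubbs outliers removed. The cells were OVCAR-3 spheroid-derived stem-like cells, trypsinized and plated at 50,000 cells/mL in stem cell medium on ultra-low attachment 96-well plates for a 24 h preincubation. They were then exposed to compounds at 2.29 uM for 96 h at 37°C, 5% CO2, in 4 replicate wells, and viability was measured by TOX8 resazurin fluorescence (ex 560/em 590 nm) after 4 h.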
row,Compound,cell growth
1,COC(=O)C1(C)CCCC2(C)c3cc(OC)ccc3C(=O)C(Br)C12 (centres undefined),89.4 ± 39%
2,CN(C)c1ccc2c(SCC(=O)OCC(=O)[C@@]3(O)CC[C@H]4[C@@H]5CCC6=CC(=O)C=C[C@]6(C)[C@H]5C(=O)C[C@@]43C)c3ccc(N(C)C)cc3nc2c1,59.1 ± 8.1%
3,CN(C)c1ccc(/C=c2/sc3nc(=O)c(-c4ccccc4NC(=O)C(F)(F)F)nn3c2=O)cc1,83.4 ± 18%
4,COc1ccc(S(=O)(=O)N/N=C/C(=O)O)cc1,117 ± 15%
5,COc1cc(OC)c2c(C)cc(=O)oc2c1,108 ± 32%
6,Nc1ncnc2c1nc(Cl)n2[C@@H]1O[C@@H]2COP(=O)(O)O[C@H]2[C@H]1O,115 ± 43%
7,CS(=O)(=O)c1nc(N)nc2nc[nH]c12,99.3 ± 19%
8,Oc1ccc(-c2nc3ccccc3s2)cc1,94.8 ± 14%
9,CCNC(=O)OCc1c(COC(=O)NCC)c(-c2ccc(Cl)c(Cl)c2)n2c1CCC2,74.1 ± 12%
10,C[C@]12C=CC(=O)C=C1[C@@H](F)C[C@H]1[C@@H]3CC[C@](O)(C(=O)CO)[C@@]3(C)C[C@H](O)[C@@]12F,80 ± 22%
11,CN(C)CCNC(=O)c1cccc2[nH]c(-c3ccncc3)nc12,96.5 ± 22%
12,NC(N)=NCCCS(=O)(=O)Nc1ccc(Nc2c3ccccc3nc3cc([N+](=O)[O-])ccc23)cc1,127 ± 32%
13,COc1ccc(-n2/c(=N/C(=S)N(C)C)ss/c2=N\C(=S)N(C)C)cc1,111 ± 15%
14,C=C1C(=O)C23CC[C@@H]4C(C)(C(=O)OC)CCCC4(C)[C@@H]2CCC1(O)C3 (some centres undefined),13 ± 5.5%
15,Cc1c(C(=O)C/C(=N/NC(=O)CC#N)C(N)=O)[n+](=O)c2ccccc2n1[O-],51.9 ± 10%
16,Cc1cc(O)c(C(C)C)cc1C1(c2cc(C(C)C)c(O)cc2C)OC(=O)c2ccccc21,104 ± 32%
17,O=c1ncccn1C1OC(CO)C(O)C1F (centres undefined),113 ± 22%
18,COc1cc2c3c(n(C)c(=O)c2cc1OC)-c1cc2c(cc1C3=O)OCO2,101 ± 38%
19,CC1=NN(C(=O)c2ccncc2)C(=O)C1N=Nc1ccc(F)cc1 (centres undefined),146 ± 33%
20,c1coc(CNc2ncnc3[nH]ncc23)c1,37.7 ± 8.4%

row,Compound,cell growth
1,C/C=C(\CCC1NCCc2c1[nH]c1ccccc21)[Si](C)(C)C (centres undefined),86.5 ± 9.4%
2,O=Cc1cc([N+](=O)[O-])no1,115 ± 26%
3,Cc1cc(NCCCCCCCNc2cc(C)nc3cc(N)ccc23)c2ccc(N)cc2n1,96.4 ± 25%
4,CC(C)=CCC1=C(O)c2ccccc2C(=O)C1=O,109 ± 28%
5,CCSC(=O)N1c2ccc(OC)cc2C=CC1C#N (centres undefined),52.9 ± 11%
6,Cc1c(Cl)ccc2c1NC(=O)C2(O)C(C(=O)c1ccccc1)c1ccccc1 (centres undefined),107 ± 48%
7,CC(C)C1=C(O)C2=C(C(=O)C1=O)C1(C)CCCC(C)(C)C1CC2O (centres undefined),134 ± 36%
8,COC(=O)c1c[nH]c2c1-c1cc(C(=O)OCc3ccccc3)n(S(=O)(=O)c3ccc(C)cc3)c1C(=O)C2=O,20.9 ± 3.5%
9,CCS(=O)(=O)Nc1ccc(Nc2c3ccccc3nc3ccccc23)c(OC)c1,32.5 ± 9%
10,CC(C)(C)[Si](C)(C)OCC1CCC(n2cnc3c(N)ncnc32)O1 (centres undefined),111 ± 23%
11,Nc1nncs1,98.4 ± 22%
12,O=C(NC1=C(Cl)C(=O)c2ccccc2C1=O)C(=O)C(C(=O)c1ccc2ccccc2c1)C1OC(=O)c2ccccc21 (centres undefined),89.6 ± 20%
13,O=C(CC1(O)C(=O)Nc2c(Cl)ccc(Cl)c21)c1ccc(Cl)cc1Cl (centres undefined),123 ± 11%
14,OC(CN1CCCCC1)c1ccc(/C=C/c2ccc(Cl)cc2)cc1 (centres undefined),112 ± 16%
15,CN(C)CCCN1c2ccccc2Sc2ccc3ccccc3c21,117 ± 58%
16,CC1(C)CC(Nc2ccc(Nc3ccccc3)cc2)CC(C)(C)N1,72.4 ± 10%
17,O=C1/C(=C\c2ccccc2)CN(C(=O)/C=C/c2ccccc2)C/C1=C\c1ccccc1,74.7 ± 18%
18,O=S(=O)(c1cccc(N=C=S)c1)c1cccc(N=C=S)c1,111 ± 11%
19,CC(=O)C1=C(O)C2(O)C(=O)c3c(c(C)c4ccc(C)c(O)c4c3O)CC2C(N)C1=O (centres undefined),118 ± 30%
